# According to publication PMC7862700, “An all-to-all approach to the identification of sequence-specific readers for epigenetic DNA modifications on cytosine”:
# How the values were obtained:
# Experiment in all cases: DAPPL (digital affinity profiling via proximity ligation, sequencing); 10 mM Tris-HCl pH 7.5, 50 mM NaCl, 1 mM DTT, 4% glycerol, room temperature, 30 min; GST-TFs on glutathione beads, 16-mer random dsDNA library, 0.1% formaldehyde crosslink after washing; high values mean tight binding
# FLI1 = target: T1, FLI1 (Homo sapiens, UniProt Q01543 1-452); conditions: protein: recombinant; tags: N-terminal GST; dsDNA, one strand shown
# T1 sequence: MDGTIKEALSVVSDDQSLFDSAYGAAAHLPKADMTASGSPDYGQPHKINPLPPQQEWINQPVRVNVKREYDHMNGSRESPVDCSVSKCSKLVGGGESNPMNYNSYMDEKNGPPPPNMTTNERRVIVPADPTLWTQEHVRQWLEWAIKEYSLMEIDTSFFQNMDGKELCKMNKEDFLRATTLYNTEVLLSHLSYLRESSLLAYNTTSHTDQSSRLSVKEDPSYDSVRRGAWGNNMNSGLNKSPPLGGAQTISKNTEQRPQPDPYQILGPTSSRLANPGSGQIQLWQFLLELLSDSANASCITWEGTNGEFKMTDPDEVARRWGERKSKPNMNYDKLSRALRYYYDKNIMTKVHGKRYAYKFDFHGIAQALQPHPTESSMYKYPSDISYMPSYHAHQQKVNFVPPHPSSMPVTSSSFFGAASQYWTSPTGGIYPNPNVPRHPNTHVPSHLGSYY
# How it was run: (§1)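 Sequencing on an Illumina NextSeq500 followed washing, crosslinking with 0.1% formaldehyde, proximity ligation (BsaI/T4 ligase, 1 h, 37 °C) and PCR amplification of pools that had been incubated for 30 min at room temperature with 200 nmole of a random double-stranded 16-mer DNA library in Tris/NaCl/DTT/glycerol buffer. Each pool held DNA-barcoded human transcription factors, expressed in yeast as GST fusions and captured on glutathione beads, plus a tag-only sample. Binding signal is a hexamer's read frequency for a factor divided by its frequency in the tag-only sample.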
# ELK1 = target: T2, ELK1 (Homo sapiens, UniProt P19419 1-428); conditions: protein: recombinant; tags: N-terminal GST; dsDNA, one strand shown
# T2 sequence: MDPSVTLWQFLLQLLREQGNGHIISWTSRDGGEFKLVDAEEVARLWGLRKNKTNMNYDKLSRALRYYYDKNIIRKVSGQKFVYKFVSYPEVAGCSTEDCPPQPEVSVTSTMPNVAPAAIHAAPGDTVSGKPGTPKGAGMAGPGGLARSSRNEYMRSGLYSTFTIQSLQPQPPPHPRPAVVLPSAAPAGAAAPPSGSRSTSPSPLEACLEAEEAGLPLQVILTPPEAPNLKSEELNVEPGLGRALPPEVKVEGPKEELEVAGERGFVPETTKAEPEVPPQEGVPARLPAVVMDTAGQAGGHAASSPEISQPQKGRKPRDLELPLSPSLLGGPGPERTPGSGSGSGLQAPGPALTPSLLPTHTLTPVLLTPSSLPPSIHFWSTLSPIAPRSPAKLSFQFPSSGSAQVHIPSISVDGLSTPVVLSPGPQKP
# How it was run: as §1
# GABPA = target: T3, GABPA (Homo sapiens, UniProt Q06546 1-454); conditions: protein: recombinant; tags: N-terminal GST; dsDNA, one strand shown
# T3 sequence: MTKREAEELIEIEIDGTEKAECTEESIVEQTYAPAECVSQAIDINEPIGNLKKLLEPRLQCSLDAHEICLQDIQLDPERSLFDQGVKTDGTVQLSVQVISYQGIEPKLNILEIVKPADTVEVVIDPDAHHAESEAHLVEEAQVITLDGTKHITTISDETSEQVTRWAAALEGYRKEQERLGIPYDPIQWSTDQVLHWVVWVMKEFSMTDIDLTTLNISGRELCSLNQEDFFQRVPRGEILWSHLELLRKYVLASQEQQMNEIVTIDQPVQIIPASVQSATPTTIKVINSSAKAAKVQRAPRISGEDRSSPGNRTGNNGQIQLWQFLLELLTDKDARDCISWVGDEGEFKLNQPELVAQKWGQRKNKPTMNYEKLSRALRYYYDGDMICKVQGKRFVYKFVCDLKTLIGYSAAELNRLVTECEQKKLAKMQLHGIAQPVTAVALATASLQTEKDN
# How it was run: as §1
# ERG = target: T4, ERG (Homo sapiens, UniProt P11308 1-479); conditions: protein: recombinant; tags: N-terminal GST; dsDNA, one strand shown
# T4 sequence: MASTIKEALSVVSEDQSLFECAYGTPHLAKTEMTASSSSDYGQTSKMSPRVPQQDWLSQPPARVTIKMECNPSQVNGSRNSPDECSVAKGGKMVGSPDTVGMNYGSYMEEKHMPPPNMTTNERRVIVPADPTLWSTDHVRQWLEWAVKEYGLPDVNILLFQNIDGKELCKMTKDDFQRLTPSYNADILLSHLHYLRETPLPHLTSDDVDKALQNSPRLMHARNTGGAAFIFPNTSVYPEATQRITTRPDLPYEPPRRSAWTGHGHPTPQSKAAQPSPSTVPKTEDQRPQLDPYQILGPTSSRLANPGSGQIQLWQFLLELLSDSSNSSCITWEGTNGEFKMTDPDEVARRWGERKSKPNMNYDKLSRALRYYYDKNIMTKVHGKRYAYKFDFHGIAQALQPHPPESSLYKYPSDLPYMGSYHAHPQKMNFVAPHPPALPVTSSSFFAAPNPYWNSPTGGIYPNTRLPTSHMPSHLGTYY
# How it was run: as §1
# ELF1 = ELF1 (Homo sapiens, UniProt P32519 1-619); conditions: protein: recombinant; tags: N-terminal GST; dsDNA, one strand shown
# How it was run: as §1
# EHF = target: T5, EHF (Homo sapiens, UniProt Q9NZC4 1-300); conditions: protein: recombinant; tags: N-terminal GST; dsDNA, one strand shown
# T5 sequence: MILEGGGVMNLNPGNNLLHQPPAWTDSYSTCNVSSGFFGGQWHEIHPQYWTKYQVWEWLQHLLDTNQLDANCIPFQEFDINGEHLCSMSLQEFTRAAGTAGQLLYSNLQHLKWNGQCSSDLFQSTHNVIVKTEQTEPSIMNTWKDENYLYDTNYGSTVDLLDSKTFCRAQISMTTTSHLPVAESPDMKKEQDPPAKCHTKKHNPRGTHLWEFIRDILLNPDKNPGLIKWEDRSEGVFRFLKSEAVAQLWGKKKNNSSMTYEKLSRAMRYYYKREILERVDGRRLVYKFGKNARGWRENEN
# How it was run: as §1
# SPI1 = SPI1 (Homo sapiens, UniProt P17947 1-270); conditions: protein: recombinant; tags: N-terminal GST; dsDNA, one strand shown
# How it was run: as §1
# SPIB = SPIB (Homo sapiens, UniProt Q01892 1-262); conditions: protein: recombinant; tags: N-terminal GST; dsDNA, one strand shown
# How it was run: as §1
# ELK3 = target: T6, ELK3 (Homo sapiens, UniProt P41970 1-407); conditions: protein: recombinant; tags: N-terminal GST; dsDNA, one strand shown
# T6 sequence: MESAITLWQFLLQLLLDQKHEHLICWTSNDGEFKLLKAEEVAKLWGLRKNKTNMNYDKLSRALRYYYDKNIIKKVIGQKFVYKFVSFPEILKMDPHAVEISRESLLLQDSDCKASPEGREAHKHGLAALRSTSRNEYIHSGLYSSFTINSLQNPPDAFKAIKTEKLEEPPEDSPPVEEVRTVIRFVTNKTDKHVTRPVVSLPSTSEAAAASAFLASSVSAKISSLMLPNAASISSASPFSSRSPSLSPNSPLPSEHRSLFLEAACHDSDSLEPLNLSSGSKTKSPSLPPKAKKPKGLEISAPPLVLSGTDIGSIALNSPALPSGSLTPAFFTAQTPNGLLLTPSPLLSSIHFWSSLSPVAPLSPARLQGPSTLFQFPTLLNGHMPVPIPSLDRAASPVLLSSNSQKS
# How it was run: as §1
# FEV = target: T7, FEV (Homo sapiens, UniProt Q99581 1-238); conditions: protein: recombinant; tags: N-terminal GST; dsDNA, one strand shown
# T7 sequence: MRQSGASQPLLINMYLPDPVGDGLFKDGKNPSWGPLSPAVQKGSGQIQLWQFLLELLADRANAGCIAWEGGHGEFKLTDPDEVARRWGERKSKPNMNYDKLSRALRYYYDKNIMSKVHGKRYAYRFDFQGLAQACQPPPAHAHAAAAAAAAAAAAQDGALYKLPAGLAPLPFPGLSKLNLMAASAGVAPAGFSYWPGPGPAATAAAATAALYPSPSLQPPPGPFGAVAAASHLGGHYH
# How it was run: as §1
# ETV5 = ETV5 (Homo sapiens, UniProt P41161 1-510); conditions: protein: recombinant; tags: N-terminal GST; dsDNA, one strand shown
# How it was run: as §1
# HSF1 = HSF1 (Homo sapiens, UniProt Q00613 1-529); conditions: protein: recombinant; tags: N-terminal GST; chain copies: 3; dsDNA, one strand shown
# How it was run: as §1
# SPIC = target: T8, SPIC (Homo sapiens, UniProt Q8N5J4 1-248); conditions: protein: recombinant; tags: N-terminal GST; dsDNA, one strand shown
# T8 sequence: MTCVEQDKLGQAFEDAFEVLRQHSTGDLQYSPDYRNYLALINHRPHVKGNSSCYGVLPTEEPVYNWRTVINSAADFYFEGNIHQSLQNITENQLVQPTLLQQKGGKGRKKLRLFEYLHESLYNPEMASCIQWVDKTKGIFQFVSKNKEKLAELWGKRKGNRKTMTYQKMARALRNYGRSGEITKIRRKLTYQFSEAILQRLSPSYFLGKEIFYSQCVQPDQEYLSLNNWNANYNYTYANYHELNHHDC
# How it was run: as §1
# ELF4 = ELF4 (Homo sapiens, UniProt Q99607 1-663); conditions: protein: recombinant; tags: N-terminal GST; dsDNA, one strand shown
# How it was run: as §1
# ELK4 = target: T9, ELK4 (Homo sapiens, UniProt P28324-2 1-405); conditions: protein: recombinant; tags: N-terminal GST; dsDNA, one strand shown
# T9 sequence: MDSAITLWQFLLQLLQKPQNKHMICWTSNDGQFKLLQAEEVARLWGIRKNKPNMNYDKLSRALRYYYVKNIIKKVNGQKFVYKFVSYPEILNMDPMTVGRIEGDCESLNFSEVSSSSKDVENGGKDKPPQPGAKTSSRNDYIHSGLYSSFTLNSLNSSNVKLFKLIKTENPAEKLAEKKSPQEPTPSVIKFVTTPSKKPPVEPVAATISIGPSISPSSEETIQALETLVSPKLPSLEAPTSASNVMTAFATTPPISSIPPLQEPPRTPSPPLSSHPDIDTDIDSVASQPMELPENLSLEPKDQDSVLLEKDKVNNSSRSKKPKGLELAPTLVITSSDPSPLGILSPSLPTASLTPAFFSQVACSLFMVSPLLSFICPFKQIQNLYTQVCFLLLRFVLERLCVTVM
# How it was run: as §1
# ETV2 = target: T10, ETV2 (Homo sapiens, UniProt O00321 1-342); conditions: protein: recombinant; tags: N-terminal GST; dsDNA, one strand shown
# T10 sequence: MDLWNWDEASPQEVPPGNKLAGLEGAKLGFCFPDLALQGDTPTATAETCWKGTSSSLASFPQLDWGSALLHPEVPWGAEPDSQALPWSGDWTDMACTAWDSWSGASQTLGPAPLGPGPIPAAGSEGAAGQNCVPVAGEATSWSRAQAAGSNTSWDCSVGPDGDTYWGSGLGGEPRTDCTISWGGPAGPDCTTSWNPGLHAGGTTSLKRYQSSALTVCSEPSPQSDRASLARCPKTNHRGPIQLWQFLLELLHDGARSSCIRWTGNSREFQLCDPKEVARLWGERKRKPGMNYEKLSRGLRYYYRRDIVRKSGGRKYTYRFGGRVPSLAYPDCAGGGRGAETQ
# How it was run: as §1
# ELF3 = target: T11, ELF3 (Homo sapiens, UniProt P78545 1-371); conditions: protein: recombinant; tags: N-terminal GST; dsDNA, one strand shown
# T11 sequence: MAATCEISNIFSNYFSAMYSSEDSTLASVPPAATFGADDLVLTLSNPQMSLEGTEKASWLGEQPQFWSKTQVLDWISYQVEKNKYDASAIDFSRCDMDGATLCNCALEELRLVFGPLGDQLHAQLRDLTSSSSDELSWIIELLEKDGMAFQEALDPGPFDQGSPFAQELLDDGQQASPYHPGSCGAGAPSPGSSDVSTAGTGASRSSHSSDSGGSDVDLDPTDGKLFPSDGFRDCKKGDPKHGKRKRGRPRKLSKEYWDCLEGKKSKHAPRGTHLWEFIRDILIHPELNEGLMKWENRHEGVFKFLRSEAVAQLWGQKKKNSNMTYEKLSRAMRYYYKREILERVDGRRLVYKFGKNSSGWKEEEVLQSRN
# How it was run: as §1
# CRX = CRX (Homo sapiens, UniProt O43186 1-299); conditions: protein: recombinant; tags: N-terminal GST; dsDNA, one strand shown
# How it was run: as §1
# ETV1 = ETV1 (Homo sapiens, UniProt P50549 1-477); conditions: protein: recombinant; tags: N-terminal GST; dsDNA, one strand shown
# How it was run: as §1
# ETV1, sequence (P50549 whole entry): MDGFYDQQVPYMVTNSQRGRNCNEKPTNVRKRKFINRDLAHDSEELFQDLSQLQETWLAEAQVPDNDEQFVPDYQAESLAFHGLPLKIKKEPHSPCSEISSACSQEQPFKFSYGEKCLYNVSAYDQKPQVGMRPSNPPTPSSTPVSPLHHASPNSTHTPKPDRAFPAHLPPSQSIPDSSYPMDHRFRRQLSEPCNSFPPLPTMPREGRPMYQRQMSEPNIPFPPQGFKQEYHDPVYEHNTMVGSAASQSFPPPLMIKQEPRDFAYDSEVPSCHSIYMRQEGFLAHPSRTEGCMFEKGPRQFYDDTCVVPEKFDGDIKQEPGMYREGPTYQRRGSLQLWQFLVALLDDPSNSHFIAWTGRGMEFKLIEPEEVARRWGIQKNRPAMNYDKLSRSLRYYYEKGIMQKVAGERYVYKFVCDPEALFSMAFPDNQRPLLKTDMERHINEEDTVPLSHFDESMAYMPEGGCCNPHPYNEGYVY
# ETV5, sequence (P41161 whole entry): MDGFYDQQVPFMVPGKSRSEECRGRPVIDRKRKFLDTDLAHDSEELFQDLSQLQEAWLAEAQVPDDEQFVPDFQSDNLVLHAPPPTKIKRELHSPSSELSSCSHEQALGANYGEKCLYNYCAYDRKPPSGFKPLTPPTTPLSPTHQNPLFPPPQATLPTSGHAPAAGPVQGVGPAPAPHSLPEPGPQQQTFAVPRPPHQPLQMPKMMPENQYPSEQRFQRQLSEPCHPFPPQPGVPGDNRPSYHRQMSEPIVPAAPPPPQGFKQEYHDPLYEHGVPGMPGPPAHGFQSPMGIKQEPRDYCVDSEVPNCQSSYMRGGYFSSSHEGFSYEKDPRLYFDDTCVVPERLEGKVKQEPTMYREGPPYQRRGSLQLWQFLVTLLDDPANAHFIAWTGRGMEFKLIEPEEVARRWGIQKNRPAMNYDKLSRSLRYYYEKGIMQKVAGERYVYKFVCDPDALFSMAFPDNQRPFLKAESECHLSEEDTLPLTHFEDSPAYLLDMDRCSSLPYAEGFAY
# HSF1, sequence (Q00613 whole entry): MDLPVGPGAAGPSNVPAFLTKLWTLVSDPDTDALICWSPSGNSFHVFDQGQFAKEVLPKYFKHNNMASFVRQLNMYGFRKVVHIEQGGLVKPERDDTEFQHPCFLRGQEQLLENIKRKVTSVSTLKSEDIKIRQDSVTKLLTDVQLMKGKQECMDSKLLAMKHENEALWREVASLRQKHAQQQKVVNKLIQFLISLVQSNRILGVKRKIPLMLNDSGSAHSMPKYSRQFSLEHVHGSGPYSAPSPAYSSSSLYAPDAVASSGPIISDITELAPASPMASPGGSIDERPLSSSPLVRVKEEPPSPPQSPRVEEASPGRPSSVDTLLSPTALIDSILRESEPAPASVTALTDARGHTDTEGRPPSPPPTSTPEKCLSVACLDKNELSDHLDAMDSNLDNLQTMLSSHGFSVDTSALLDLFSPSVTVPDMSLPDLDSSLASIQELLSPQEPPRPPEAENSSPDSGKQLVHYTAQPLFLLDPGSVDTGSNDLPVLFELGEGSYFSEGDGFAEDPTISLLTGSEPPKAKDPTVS
# CRX, sequence (O43186 whole entry): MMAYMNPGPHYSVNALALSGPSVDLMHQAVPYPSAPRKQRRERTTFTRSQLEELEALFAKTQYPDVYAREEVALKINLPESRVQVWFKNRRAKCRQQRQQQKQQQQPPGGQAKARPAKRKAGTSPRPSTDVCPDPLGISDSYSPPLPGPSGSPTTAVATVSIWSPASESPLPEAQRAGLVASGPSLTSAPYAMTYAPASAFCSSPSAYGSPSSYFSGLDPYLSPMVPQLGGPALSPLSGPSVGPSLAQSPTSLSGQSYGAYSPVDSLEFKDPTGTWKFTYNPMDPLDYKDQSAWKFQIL
# ELF1, sequence (P32519 whole entry): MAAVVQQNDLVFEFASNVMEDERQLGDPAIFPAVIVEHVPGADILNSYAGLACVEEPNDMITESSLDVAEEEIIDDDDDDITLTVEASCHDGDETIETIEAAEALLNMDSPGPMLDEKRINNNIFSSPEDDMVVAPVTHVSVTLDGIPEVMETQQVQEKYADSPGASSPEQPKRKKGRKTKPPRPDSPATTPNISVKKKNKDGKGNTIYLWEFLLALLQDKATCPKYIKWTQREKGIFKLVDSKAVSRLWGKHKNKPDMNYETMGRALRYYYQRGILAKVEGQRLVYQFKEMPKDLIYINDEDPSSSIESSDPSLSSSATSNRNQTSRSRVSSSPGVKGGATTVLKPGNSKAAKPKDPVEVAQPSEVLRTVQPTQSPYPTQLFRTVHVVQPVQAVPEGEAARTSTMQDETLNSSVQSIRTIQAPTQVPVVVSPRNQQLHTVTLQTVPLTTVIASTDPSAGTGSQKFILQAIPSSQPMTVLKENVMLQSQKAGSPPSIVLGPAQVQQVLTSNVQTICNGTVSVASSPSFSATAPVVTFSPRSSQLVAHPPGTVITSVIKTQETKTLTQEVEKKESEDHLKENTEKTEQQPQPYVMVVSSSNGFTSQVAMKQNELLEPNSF
# ELF4, sequence (Q99607 whole entry): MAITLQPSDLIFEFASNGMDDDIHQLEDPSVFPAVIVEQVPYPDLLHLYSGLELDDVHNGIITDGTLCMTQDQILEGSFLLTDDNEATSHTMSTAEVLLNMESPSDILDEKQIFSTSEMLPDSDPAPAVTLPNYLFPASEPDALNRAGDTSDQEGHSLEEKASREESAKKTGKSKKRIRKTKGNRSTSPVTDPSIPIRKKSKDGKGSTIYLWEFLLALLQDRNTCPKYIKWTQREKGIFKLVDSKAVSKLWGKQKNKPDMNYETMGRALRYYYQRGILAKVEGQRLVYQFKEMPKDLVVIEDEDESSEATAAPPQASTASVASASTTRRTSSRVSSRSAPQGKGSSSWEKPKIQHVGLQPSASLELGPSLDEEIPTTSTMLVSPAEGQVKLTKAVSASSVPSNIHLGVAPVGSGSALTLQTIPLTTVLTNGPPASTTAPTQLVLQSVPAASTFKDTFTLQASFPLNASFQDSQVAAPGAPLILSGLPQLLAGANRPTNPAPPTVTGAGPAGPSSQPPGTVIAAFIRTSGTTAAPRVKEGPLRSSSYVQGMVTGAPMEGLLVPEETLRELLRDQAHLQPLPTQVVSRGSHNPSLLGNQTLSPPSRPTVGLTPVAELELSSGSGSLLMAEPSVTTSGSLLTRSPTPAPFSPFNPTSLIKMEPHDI
# SPIB, sequence (Q01892 whole entry): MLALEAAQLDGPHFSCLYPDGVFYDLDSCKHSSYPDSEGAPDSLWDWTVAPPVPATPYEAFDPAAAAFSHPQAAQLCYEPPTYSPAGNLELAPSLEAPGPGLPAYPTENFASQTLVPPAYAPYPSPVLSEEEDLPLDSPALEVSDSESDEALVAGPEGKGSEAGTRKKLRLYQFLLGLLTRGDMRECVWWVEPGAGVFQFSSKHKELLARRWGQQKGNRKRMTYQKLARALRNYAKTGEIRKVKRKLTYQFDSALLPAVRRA
sequence,measurement,setting,value
ATCTGC,binding signal,FLI1,"1.3 fold enrichment (6-mer frequency, TF over GST control)"
same,binding signal,ELK1,"1.28 fold enrichment (6-mer frequency, TF over GST control)"
same,binding signal,GABPA,"1.47 fold enrichment (6-mer frequency, TF over GST control)"
same,binding signal,ERG,"1.37 fold enrichment (6-mer frequency, TF over GST control)"
same,binding signal,ELF1,"1.45 fold enrichment (6-mer frequency, TF over GST control)"
same,binding signal,EHF,"1.34 fold enrichment (6-mer frequency, TF over GST control)"
same,binding signal,SPI1,"1.44 fold enrichment (6-mer frequency, TF over GST control)"
same,binding signal,SPIB,"1.41 fold enrichment (6-mer frequency, TF over GST control)"
same,binding signal,ELK3,"1.34 fold enrichment (6-mer frequency, TF over GST control)"
same,binding signal,FEV,"1.41 fold enrichment (6-mer frequency, TF over GST control)"
same,binding signal,ETV5,"1.46 fold enrichment (6-mer frequency, TF over GST control)"
same,binding signal,HSF1,"1.44 fold enrichment (6-mer frequency, TF over GST control)"
same,binding signal,SPIC,"1.46 fold enrichment (6-mer frequency, TF over GST control)"
same,binding signal,ELF4,"1.44 fold enrichment (6-mer frequency, TF over GST control)"
same,binding signal,ELK4,"1.5 fold enrichment (6-mer frequency, TF over GST control)"
same,binding signal,ETV2,"1.44 fold enrichment (6-mer frequency, TF over GST control)"
same,binding signal,ELF3,"1.14 fold enrichment (6-mer frequency, TF over GST control)"
same,binding signal,CRX,"1.67 fold enrichment (6-mer frequency, TF over GST control)"
same,binding signal,ETV1,"1.36 fold enrichment (6-mer frequency, TF over GST control)"
